From PubChem
Many of the other results were omitted from the sample, so hits are more common in it than they were.
NOMO-1 viab: STK33 inhibitor candidate reducing NOMO-1 cell viability; actives 7.5% (n = 37,000); inhibition, % (test concentration not listed); NOMO-1 AML viability, CellTiter-Glo luminescence, 72 h; in the data active = inhibition above about 80%; inconclusive = no clear call, values can overlap the other calls
U2OS ROS induce: raises reactive oxygen species in U2OS cancer cells | ROS induction (% of piperlongumine), % at 10 µM | actives 2% (n = 46,000) | U2OS ROS induction, H2DCF-DA fluorescence; in the data active = ROS induction above about 79%, passing the limit was not always enough; inconclusive = no clear call, values can overlap the other calls;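 also: 0% = DMSO vehicle median and 100% = reference compound median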
Active calls of the source: *; ? = inconclusive; . = no result given.

SMILES	NOMO-1 viab	U2OS ROS induce
CCOC(=O)c1nn(-c2ccccc2)c(C#N)c1NC(=O)c1nn(CC)cc1Br	115.0*	166.0*
COc1ccc(CN(C)C[C@H]2Oc3c(NC(=O)Nc4c(C)noc4C)cccc3C(=O)N([C@H](C)CO)C[C@H]2C)cc1	-12.2	5.9
COC(=O)C(CC#Cc1ccc2c(c1)[C@]1(C(=O)N2)[C@H](C(=O)N2CCc3cc(OC)c(OC)cc3C2)[C@H]2C(=O)O[C@H](c3ccccc3)[C@H](c3ccccc3)N2[C@@H]1c1ccccc1OCCO)C(=O)OC	.	24.3
O=C1CCC(=O)N(O)CCCCCNC(=O)CCC(=O)N(O)CCCCNC(=O)CCC(=O)N(O)CCCCN1	.	5.4
Cc1ccc(S(=O)(=O)Nc2ccc3c(c2)C(=O)N([C@H](C)CO)C[C@H](C)[C@@H](CN(C)S(=O)(=O)c2ccccc2)OCCCC[C@@H](C)O3)cc1	20.2	136.8*
Cc1nnc(SCC(=O)Nc2ccc(C)c([N+](=O)[O-])c2)s1	15.2	-1.5
C[C@H](CO)N1C[C@H](C)[C@H](CN(C)Cc2ccc(-c3ccccc3)cc2)Oc2c(NC(=O)C3CCCCC3)cccc2C1=O	119.3*	54.0
C[C@H](CO)N1C[C@H](C)[C@@H](CN(C)Cc2ccc(Oc3ccccc3)cc2)Oc2c(NS(C)(=O)=O)cccc2C1=O	16.3	91.9*
COc1ccc(NC(=O)N(C)C[C@H]2Oc3c(NC(=O)Nc4ccc(C(F)(F)F)cc4)cccc3C(=O)N([C@@H](C)CO)C[C@@H]2C)cc1	42.3	-6.5
C[C@@H]1CN([C@H](C)CO)C(=O)c2cccc(NC(=O)Nc3ccc(C(F)(F)F)cc3)c2O[C@H]1CN(C)C(=O)Nc1cccc2ccccc12	83.5*	20.4
O=c1oc(-c2ccccn2)nc2ccccc12	0.0	8.5
Cc1ccc(NC(=O)C(C)Sc2nnc(-c3ccc([N+](=O)[O-])cc3)n2-c2ccccc2)cc1 (stereo not drawn)	25.0	.
COc1ccc(OC)c(-c2cc(C(=O)NC(C)c3ccc(OC)c(OC)c3)c3ccccc3n2)c1 (stereo not drawn)	7.3	.
C[C@H](CO)N1C[C@H](C)[C@H](CN(C)C(=O)NC2CCCCC2)Oc2ccc(NC(=O)Nc3ccc(C(F)(F)F)cc3)cc2C1=O	63.4	34.7
C[C@@H]1CCCCO[C@@H](CN(C)S(=O)(=O)c2ccccc2)[C@@H](C)CN([C@H](C)CO)C(=O)c2cc(NS(=O)(=O)c3ccc(F)cc3)ccc2O1	41.8	205.9*
C[C@@H]1CN([C@H](C)CO)C(=O)c2cc(NC(=O)Nc3ccc4c(c3)OCO4)ccc2O[C@@H]1CN(C)Cc1ccc(C(=O)Nc2ccccc2N)cc1	?	-6.8
COc1ccc(C(=O)NC(c2ccccc2)c2ccccc2)cc1	32.0	7.4
Nc1nc(SCc2nc(-c3ccccc3)no2)[nH]c(=O)c1-c1ccccc1	-5.5	106.4*
CC(C)NC(=O)N(C)C[C@H]1Oc2c(NC(=O)Nc3ccc(C(F)(F)F)cc3)cccc2C(=O)N([C@H](C)CO)C[C@H]1C	114.7*	1.8
O=C(CCN1C(=O)c2ccccc2C1=O)Nc1ccc(NC(=O)c2ccco2)cc1	26.0	-17.1
COc1ccc(NC(=O)Nc2cccc3c2O[C@H](CN(C)C(=O)Nc2ccccc2)[C@@H](C)CN([C@@H](C)CO)C3=O)cc1	-5.5	-2.9
CCOC(=O)CSc1nc(-c2ccc(OC)cc2)cc(C(F)(F)F)n1	.	2.9
COc1ccc(C2NC(=S)NC(C)=C2C(=O)Nc2cc(OC)c(Cl)cc2OC)c(OC)c1 (stereo not drawn)	16.0	.
COc1ccc([Si](C)(C)[C@H]2[C@H](CCO)O[C@@]3(C(=O)N(Cc4ccc(N5CCOC5=O)cc4)c4ccccc43)[C@@H]2C)cc1	.	129.7*
CCOC(=O)c1nnn2c1nc(Sc1nnc(-c3ccncc3)n1C)c1ccccc12	116.7*	161.2*
SMILES	NOMO-1 viab	U2OS ROS induce
COC(=O)c1ccccc1NC(=O)CN1C(=O)c2cccc3cccc1c23	-0.7	0.4
COc1ccc(OC)c(C2C(C(=O)c3cccs3)C(=O)C(=O)N2Cc2cccnc2)c1 (stereo not drawn)	17.4	.
C[C@@H]1CN([C@@H](C)CO)C(=O)c2cccc(NC(=O)Nc3ccc(C(F)(F)F)cc3)c2O[C@@H]1CN(C)Cc1ccc(Oc2ccccc2)cc1	94.9*	14.6
COc1ccc(CN(C)C[C@H]2Oc3ccc(NS(=O)(=O)c4ccc(C)cc4)cc3C(=O)N([C@@H](C)CO)C[C@@H]2C)cc1	13.8	1.7
C[C@@H]1O[C@@H](O[C@H]2[C@H](O[C@H]3[C@H](O)[C@@H](C(=O)O)O[C@@H](O[C@H]4CC[C@@]5(C)C(CC[C@]6(C)C5CC[C@]57OC[C@@]8(CCC(C)(C)CC85)[C@H](O)C[C@]76C)C4(C)C)[C@@H]3O[C@@H]3O[C@H](CO)[C@@H](O[C@@H]4OC[C@@H](O)[C@H](O)[C@H]4O)[C@H](O)[C@H]3O)O[C@H](CO)[C@H](O)[C@@H]2O)[C@H](O)[C@H](O)[C@H]1O (stereo partly drawn)	58.3	-8.5
C[C@@H]1CN([C@H](C)CO)C(=O)Cc2cc(NS(=O)(=O)c3cccs3)ccc2O[C@H]1CN(C)Cc1ccc(Oc2ccccc2)cc1	88.5*	?
COc1cc2c(cc1OC)n(CC(=O)NC1CCCC(C)C1C)n1c(C)cc(=O)nc21 (stereo not drawn)	.	17.6
C[C@@H]1CN([C@H](C)CO)C(=O)c2cccc(NC(=O)Nc3ccc(F)cc3)c2O[C@H]1CN(C)S(C)(=O)=O	17.2	18.3
C[C@@H]1CCCCO[C@H](CN(C)C(=O)Nc2ccccc2)[C@@H](C)CN([C@H](C)CO)C(=O)c2cc(NC(=O)CCC(F)(F)F)ccc2O1	16.2	19.4
C[C@@H]1CCCCO[C@@H](CN(C)Cc2ccc(Cl)c(Cl)c2)[C@@H](C)CN([C@H](C)CO)C(=O)c2cc(NC(=O)Cc3ccccc3)ccc2O1	102.0*	131.2*
O=C(NCCc1ccccc1)c1cc(-c2ccccc2)nc2ccccc12	.	-0.3
Cc1noc(C)c1NC(=O)Nc1ccc2c(c1)C(=O)N([C@@H](C)CO)C[C@@H](C)[C@@H](CN(C)Cc1ccccc1)O2	5.6	-11.7
Cc1noc(C)c1NC(=O)N(C)C[C@H]1Oc2ccc(NS(=O)(=O)c3cn(C)cn3)cc2CC(=O)N([C@@H](C)CO)C[C@@H]1C	0.7	4.0
COc1ccc(NC(=O)Nc2ccc3c(c2)CC(=O)N([C@@H](C)CO)C[C@H](C)[C@H](CN(C)Cc2ccc(Cl)c(Cl)c2)O3)cc1	113.5*	4.3
C[C@@H]1CN([C@@H](C)CO)C(=O)c2cccc(NS(C)(=O)=O)c2O[C@H]1CN(C)Cc1ccc(Oc2ccccc2)cc1	3.6	9.9
Cc1cc(C(=O)Nc2cccc3c2O[C@@H](CN(C)Cc2ccccc2)[C@@H](C)CN([C@H](C)CO)C3=O)n(C)n1	9.3	-0.6
C=C(C)C(=O)O[C@@H]1C2=C(C)C(=O)OC2(O)CC23OC2CC[C@H](C)[C@@]13C (stereo partly drawn)	23.5	5.9
C[C@H](CO)N1C[C@H](C)[C@H](CN(C)C(=O)Nc2ccc3c(c2)OCO3)Oc2ncc(/C=C/c3ccccc3)cc2C1=O	.	119.8*
C[C@@H]1CN([C@H](C)CO)C(=O)c2cc(NC(=O)Nc3ccc(C(F)(F)F)cc3)ccc2O[C@@H]1CN(C)Cc1ccc(Cl)c(Cl)c1	113.6*	9.7
CC(C)(C)NC(=O)c1ccccc1	20.6	-1.4
Cc1ccc(S(=O)(=O)Nc2ccc3c(c2)C(=O)N([C@H](C)CO)C[C@@H](C)[C@H](CN(C)Cc2ccc(-c4ccccc4)cc2)O3)cc1	110.9*	33.0
C=C1C(=O)OC2CC(C)C3(/C=C/C(C)=O)OC3CC12 (stereo not drawn)	118.1*	48.8
C[C@@H]1CCCCO[C@@H](CN(C)C(=O)Cc2ccccc2)[C@@H](C)CN([C@H](C)CO)C(=O)c2cc(NC(=O)NC3CCCCC3)ccc2O1	23.0	142.9*
COc1ccc(CN(C)C[C@@H]2OCCCC[C@@H](C)Oc3ccc(NC(=O)c4ccccc4)cc3C(=O)N([C@H](C)CO)C[C@@H]2C)cc1	37.7	146.6*
COc1cccc(NC(=O)c2ccc(NCc3cccnc3)c([N+](=O)[O-])c2)c1	18.5	.
Cc1ccc(S(=O)(=O)Nc2ccc3c(c2)C(=O)N([C@H](C)CO)C[C@@H](C)[C@@H](CN(C)Cc2ccc(C(F)(F)F)cc2)O3)cc1	121.9*	5.4
O=C(NC1CCCC1)c1c(NC(=O)c2cc(-c3cccnc3)nc3ccccc23)sc2c1CCCC2	8.3	.
